Several values for one entry are separate records, joined by “and”; a condition that tells them apart may be missing. Identical values can stand only once. Inconclusive results are not listed. Entries that show only a call come without a potency. Activity calls are given as the source filed them. Calls follow the shape of the dose curve; as a rule, active = well fitted curve in the direction sought with a large enough effect; inconclusive = small, poorly fitted or top-dose-only effect, or another doubt; inactive = no such curve, though single readings can be large; an effect the other way counts as inactive or inconclusive.
Target: Voltage-gated inwardly rectifying potassium channel KCNH2 (Homo sapiens) (UniProt Q12809)
Assay: qHTS Assay for Small Molecule Inhibitors of the Human hERG Channel Activity (AID 588834);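 also: lower thallium flux fluorescence means stronger hERG block; nearly all actives have a fitted effect of over 50% in size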
Conditions: U2OS BacMam hERG, FluxOR thallium flux fluorescence; series mostly up to 46.1 µM
Summary of the method: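 Concentration-response qHTS measuring drop in thallium-sensitive dye signal. U2OS cells carrying BacMam hERG; compound exposure ~10 min, then stimulation buffer and 2 min read at 1 sec intervals.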
Potency is read from the fitted curve at half-maximal effect.

Chain of Voltage-gated inwardly rectifying potassium channel KCNH2 (Homo sapiens) (Q12809 whole entry, looked up): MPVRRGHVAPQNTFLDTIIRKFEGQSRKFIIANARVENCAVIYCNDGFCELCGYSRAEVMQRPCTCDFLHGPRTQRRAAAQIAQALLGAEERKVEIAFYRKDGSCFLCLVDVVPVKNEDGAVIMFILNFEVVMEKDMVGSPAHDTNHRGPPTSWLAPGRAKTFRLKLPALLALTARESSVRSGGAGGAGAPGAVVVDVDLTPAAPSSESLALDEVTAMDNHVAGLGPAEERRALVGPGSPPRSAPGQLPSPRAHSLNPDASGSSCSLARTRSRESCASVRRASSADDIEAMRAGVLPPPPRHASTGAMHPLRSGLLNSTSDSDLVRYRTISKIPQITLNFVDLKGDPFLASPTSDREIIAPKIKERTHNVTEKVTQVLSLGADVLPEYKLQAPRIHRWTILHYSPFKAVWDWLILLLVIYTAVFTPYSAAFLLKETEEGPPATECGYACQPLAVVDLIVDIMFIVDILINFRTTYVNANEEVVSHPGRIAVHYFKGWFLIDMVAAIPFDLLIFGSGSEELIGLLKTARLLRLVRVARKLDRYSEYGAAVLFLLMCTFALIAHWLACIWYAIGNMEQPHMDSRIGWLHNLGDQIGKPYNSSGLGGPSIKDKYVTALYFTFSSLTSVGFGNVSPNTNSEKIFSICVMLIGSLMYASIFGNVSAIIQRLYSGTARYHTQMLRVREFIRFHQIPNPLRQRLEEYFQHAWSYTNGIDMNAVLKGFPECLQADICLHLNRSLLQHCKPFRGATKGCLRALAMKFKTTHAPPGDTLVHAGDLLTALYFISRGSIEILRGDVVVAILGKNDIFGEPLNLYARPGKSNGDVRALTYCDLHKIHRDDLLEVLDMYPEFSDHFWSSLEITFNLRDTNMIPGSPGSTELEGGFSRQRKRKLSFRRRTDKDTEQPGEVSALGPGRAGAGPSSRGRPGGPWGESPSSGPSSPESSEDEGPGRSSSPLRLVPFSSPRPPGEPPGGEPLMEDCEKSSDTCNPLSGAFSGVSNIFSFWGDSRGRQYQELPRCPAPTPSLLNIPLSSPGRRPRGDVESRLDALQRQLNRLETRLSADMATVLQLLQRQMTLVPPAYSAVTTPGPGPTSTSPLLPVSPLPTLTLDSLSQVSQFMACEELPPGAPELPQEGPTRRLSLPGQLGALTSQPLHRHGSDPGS

| Compound | Potency |
| --- | --- |
| Clc1ccc(Cn2c(CN3CCCC3)nc3ccccc32)cc1 | 1.41 µM (active) and 3.98 µM (active) |
| O=C(CCCCCCC(=O)Nc1ccccc1)NO | inactive |
| O=C(O)CCc1nc(-c2ccccc2)c(-c2ccccc2)o1 | inactive |
| O=C(NCCN1CCOCC1)c1ccc(Cl)cc1 | inactive |
| COc1cccc(-c2cc(=O)c3ccccc3o2)c1N | inactive |
| CCN(CC)C(=O)c1ccc(O)c(OC)c1 | inactive |
| CC(C)NCC(O)COc1cccc2[nH]ccc12 (stereo unspecified) | inactive |
| COC(=O)[C@@H]1[C@H]2C[C@H]3c4[nH]c5ccccc5c4CCN3C[C@@H]2CC[C@@H]1O | 11.2 µM (active) |
| O=C(O)c1c(Cl)c(Cl)c(Cl)c(Cl)c1-c1c2cc(I)c(=O)c(I)c-2oc2c(I)c(O)c(I)cc12 | 12.6 µM (active) |

Target: Luciferin 4-monooxygenase (Photinus pyralis) (UniProt P08659)
Assay: Biochemical firefly luciferase enzyme assay for NPC (AID 624030); also: nearly all actives have a fitted effect of over 70% in size
Conditions: purified P. pyralis luciferase, luminescence, 5 min; series mostly up to 58.6 µM
Summary of the method: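 Direct inhibition of firefly luciferase enzyme (10 nM final, 50 mM Tris Acetate) assessed by luminescence within 5 minutes. Percent activity scaled between DMSO and PTC124 positive control, with concentration-effect curves classified by fit quality and response.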

Chain of Luciferin 4-monooxygenase (Photinus pyralis) (P08659 whole entry, looked up): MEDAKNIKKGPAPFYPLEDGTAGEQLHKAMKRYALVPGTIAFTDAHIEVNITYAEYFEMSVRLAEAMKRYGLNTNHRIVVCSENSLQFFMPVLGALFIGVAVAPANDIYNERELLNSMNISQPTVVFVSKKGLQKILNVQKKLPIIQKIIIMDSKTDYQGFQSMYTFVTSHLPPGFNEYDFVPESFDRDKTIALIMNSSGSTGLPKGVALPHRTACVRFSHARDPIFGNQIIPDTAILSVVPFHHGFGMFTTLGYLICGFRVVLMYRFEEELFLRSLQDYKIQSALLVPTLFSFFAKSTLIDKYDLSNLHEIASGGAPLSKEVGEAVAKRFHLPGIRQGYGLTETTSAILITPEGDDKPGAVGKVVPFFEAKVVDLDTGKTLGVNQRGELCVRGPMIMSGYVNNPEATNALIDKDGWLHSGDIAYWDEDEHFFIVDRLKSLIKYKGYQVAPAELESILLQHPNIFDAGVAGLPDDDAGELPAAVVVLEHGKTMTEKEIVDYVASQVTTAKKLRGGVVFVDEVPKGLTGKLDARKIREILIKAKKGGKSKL

| Compound | Potency |
| --- | --- |
| CN1C[C@H]2c3ccccc3Oc3ccc(Cl)cc3[C@@H]2C1 | inactive |
| CCCCCN(C)CCC(O)(P(=O)(O)O)P(=O)(O)O | inactive |
| N#C[C@H]1C[C@H]2C[C@@H]2N1C(=O)[C@@H](N)C12CC3CC(CC(O)(C3)C1)C2 | inactive |
| Clc1ccc(Cn2c(CN3CCCC3)nc3ccccc32)cc1 | inactive |
| O=C(CCCCCCC(=O)Nc1ccccc1)NO | inactive |
| COCCCCC(=NOCCN)c1ccc(C(F)(F)F)cc1 | inactive |
| CCN(CC)CCNC(=O)c1ccc(N)cc1 | inactive |
| CN1[C@@H]2CCC[C@@H]1CC(NC(=O)c1nn(C)c3ccccc13)C2 (stereo partly specified) | inactive |
| O=C(O)CCc1nc(-c2ccccc2)c(-c2ccccc2)o1 | inactive |
| Clc1ccc(COC(Cn2ccnc2)c2ccc(Cl)cc2Cl)cc1 (stereo unspecified) | inactive |
| CC/C(=C(\c1ccccc1)c1ccc(OCCN(C)C)cc1)c1ccccc1 | inactive |
| O=C(NCCN1CCOCC1)c1ccc(Cl)cc1 | inactive |
| CC(=O)Oc1cc2c(s1)CCN(C(C(=O)C1CC1)c1ccccc1F)C2 (stereo unspecified) | inactive |
| Cc1nnc(C(C)C)n1C1C[C@H]2CC[C@@H](C1)N2CC[C@H](NC(=O)C1CCC(F)(F)CC1)c1ccccc1 (stereo partly specified) | inactive |
| CCN(CC)C(=O)c1ccc(O)c(OC)c1 | inactive |
| CC(C)(C)c1ccc(C(O)CCCN2CCC(C(O)(c3ccccc3)c3ccccc3)CC2)cc1 (stereo unspecified) | inactive |
| NC[C@@H]1O[C@@H](O[C@H]2[C@@H](O)[C@H](O[C@@H]3[C@@H](O)[C@@H](N)C[C@H](N)[C@H]3O[C@H]3O[C@H](CN)[C@@H](O)[C@@H](O)[C@H]3N)O[C@H]2CO)[C@H](N)[C@@H](O)[C@@H]1O | inactive |
| CC(C)NCC(O)COc1cccc2[nH]ccc12 (stereo unspecified) | inactive |
| COc1ccc(Cc2nccc3cc(OC)c(OC)cc23)cc1OC | inactive |
| COc1cc2ncnc(Nc3ccc(F)c(Cl)c3)c2cc1OCCCN1CCOCC1 | inactive |
| NC(N)=Nc1nc(CSCC/C(N)=N/S(N)(=O)=O)cs1 | inactive |
| O=C(O)c1c(Cl)c(Cl)c(Cl)c(Cl)c1-c1c2cc(I)c(=O)c(I)c-2oc2c(I)c(O)c(I)cc12 | 25.6 µM (active) |
| O=C1Nc2ccc(Cl)cc2C(C#CC2CC2)(C(F)(F)F)O1 (stereo unspecified) | inactive |

Test system: not listed separately
Assay: S16 Schwann cell viability assay (CellTiter-Glo assay) (AID 624031); also: nearly all actives have a fitted effect of over 70% in size
Conditions: S16 rat Schwann cells viability, 24 h; series mostly up to 57.5 µM
Summary of the method: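 Following overnight culture in 10% FBS DMEM, parental S16 rat Schwann cells are dosed for 24 h at 37 °C. Viability is read as CellTiter-Glo luminescence and expressed as % activity relative to DMSO (0%) and no-cell wells.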

| Compound | Potency |
| --- | --- |
| CCCCCN(C)CCC(O)(P(=O)(O)O)P(=O)(O)O | inactive |
| Clc1ccc(Cn2c(CN3CCCC3)nc3ccccc32)cc1 | inactive |
| O=C(CCCCCCC(=O)Nc1ccccc1)NO | inactive |
| CCN(CC)CCNC(=O)c1ccc(N)cc1 | inactive |
| O=C(O)CCc1nc(-c2ccccc2)c(-c2ccccc2)o1 | inactive |
| Clc1ccc(COC(Cn2ccnc2)c2ccc(Cl)cc2Cl)cc1 (stereo unspecified) | inactive |
| CC/C(=C(\c1ccccc1)c1ccc(OCCN(C)C)cc1)c1ccccc1 | 32.2 µM (active) |
| CCN(CC)C(=O)c1ccc(O)c(OC)c1 | inactive |
| CC(C)(C)c1ccc(C(O)CCCN2CCC(C(O)(c3ccccc3)c3ccccc3)CC2)cc1 (stereo unspecified) | 16.1 µM (active) |
| CC(C)NCC(O)COc1cccc2[nH]ccc12 (stereo unspecified) | inactive |
| COc1ccc(Cc2nccc3cc(OC)c(OC)cc23)cc1OC | inactive |
| NC(N)=Nc1nc(CSCC/C(N)=N/S(N)(=O)=O)cs1 | inactive |
| O=C(O)c1c(Cl)c(Cl)c(Cl)c(Cl)c1-c1c2cc(I)c(=O)c(I)c-2oc2c(I)c(O)c(I)cc12 | inactive |
| O=C1Nc2ccc(Cl)cc2C(C#CC2CC2)(C(F)(F)F)O1 (stereo unspecified) | inactive |

Test system: not listed separately
Assay: S16 Schwann cell PMP22 intronic element firefly luciferase assay (AID 624032); also: nearly all actives have a fitted effect of over 30% in size
Conditions: S16 rat Schwann cells, PMP22 element FLuc, 24 h; series mostly up to 57.5 µM
Summary of the method: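 Luciferase reporter of PMP22 intronic-element expression in stably transfected S16 rat Schwann cells, read by ONE-Glo luminescence after 24 h compound exposure at 37 C. Activity scaled between DMSO (0%) and positive-control PTC124; concentration-effect curves quality-classified.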

| Compound | Potency |
| --- | --- |
| CCCCCN(C)CCC(O)(P(=O)(O)O)P(=O)(O)O | inactive |
| COCCCCC(=NOCCN)c1ccc(C(F)(F)F)cc1 | inactive |
| CCN(CC)CCNC(=O)c1ccc(N)cc1 | inactive |
| O=C(O)CCc1nc(-c2ccccc2)c(-c2ccccc2)o1 | inactive |
| O=C(NCCN1CCOCC1)c1ccc(Cl)cc1 | inactive |
| CCN(CC)C(=O)c1ccc(O)c(OC)c1 | inactive |
| CC(C)(C)c1ccc(C(O)CCCN2CCC(C(O)(c3ccccc3)c3ccccc3)CC2)cc1 (stereo unspecified) | inactive |
| CC(C)NCC(O)COc1cccc2[nH]ccc12 (stereo unspecified) | inactive |
| COc1cc2ncnc(Nc3ccc(F)c(Cl)c3)c2cc1OCCCN1CCOCC1 | 36.1 µM (active) |
| NC(N)=Nc1nc(CSCC/C(N)=N/S(N)(=O)=O)cs1 | inactive |

From PubChem BioAssay (NCATS)
